These results are taken from PubChem BioAssay (EPA / NIEHS).

What is called AC50 is the concentration giving half of the maximal activity seen.

SMILES strings stand for the structures. Inconclusive results are not listed. The source made the active and inactive calls. Rule for the calls: active = hit-call score of the fitted dose curve at least 0.9, where 1 is the maximum; inconclusive = response in the unintended direction; inactive = score below 0.9.

For this experiment, the target named is zebrafish Thyroid Hormone Receptor beta (TRb), thrb (gene 30607) (UniProt Q9PVE4). Put plainly: ATG_zfTRb_XSP2: Attagene TRANS-FACTORIAL Multi-Species (XSP1) HepG2 Assay for zebrafish Thyroid Hormone Receptor beta (TRb) (AID 2283836).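 For AC50: potency for induction of reporter signal above DMSO so agonist direction.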 Here is the method: ATG_XSP2_multi-species_TRANS is a cell-based, multiplexed assay created by modifying the existing Attagene TRANS-FACTORIAL system to include a panel of nuclear receptors from some or all the following species: human (Homo sapiens), mouse (Mus musculus), frog (Xenopus laevis), zebrafish (Danio rerio), chicken (Gallus gallus), and turtle (Chrysemys picta). The ECOTOX-FACTORIAL format uses HepG2, a human liver cell line, with measurements taken at 24 hours after chemical dosing in a 24-well plate. Xsp2 included 3 nM 6-alpha-fluorotestosterone and 1.5 nM norgestrel to stimulate the androgen receptor.ATG_zfTRb_XSP2 is one of 29 assay components measured or calculated from the ATG_XSP2_multi-species_TRANS assay. It is designed to make measurements of mRNA induction, a form of inducible reporter, as detected with fluorescence intensity signals by Reverse transcription polymerase chain reaction (RT-PCR) and Capillary electrophoresis technology.The assay endpoint ATG_zfTRb_XSP2 was analyzed in the positive analysis fitting direction relative to DMSO as the negative control and baseline of activity. Using a type of inducible reporter, measures of mRNA for gain-of-signal activity can be used to understand the reporter gene at the transcription factor-level as they relate to the gene TR. Furthermore, this assay endpoint can be referred to as a primary readout, because this assay has produced multiple assay endpoints where this one serves a reporter gene function. To generalize the intended target to other relatable targets, this assay endpoint is annotated to the nuclear receptor intended target family, where the subfamily is non-steroidal.
Sequence of zebrafish Thyroid Hormone Receptor beta (TRb), thrb (gene 30607) (Q9PVE4 whole entry, looked up): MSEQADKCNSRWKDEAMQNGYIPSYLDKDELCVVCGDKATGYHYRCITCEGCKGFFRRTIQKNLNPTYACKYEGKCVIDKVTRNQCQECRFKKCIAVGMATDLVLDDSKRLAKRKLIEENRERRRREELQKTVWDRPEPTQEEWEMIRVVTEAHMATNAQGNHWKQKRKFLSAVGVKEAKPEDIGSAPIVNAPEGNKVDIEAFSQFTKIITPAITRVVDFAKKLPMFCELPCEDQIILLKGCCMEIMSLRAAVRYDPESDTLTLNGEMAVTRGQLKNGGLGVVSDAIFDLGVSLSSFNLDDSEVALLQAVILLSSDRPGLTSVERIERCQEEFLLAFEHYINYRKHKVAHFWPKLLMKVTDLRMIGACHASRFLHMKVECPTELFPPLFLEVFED
Human liver HepG2 cells are transiently transfected with multiple reporter transcription units (MRTUs) in 6-well plates using FuGene 6 reagent (Roche; 3 ml FuGene/1 mg DNA). The MRTU constructs are regulated by a cis-regulating element (promoter). […] A major difference between the CIS and TRANS system is that in CIS activities of endogenous TFs are measured, whereas the TRANS assay evaluates changes in activities of exogenous, chimeric NR-Gal4 proteins. […] At the end of 24 hour incubation, total RNA was isolated using TriZol reagent (Invitrogen). The isolated RNA is then reverse-transcribed using oligo(dT) primer and Mo-MLV reverse transcriptase (Invitrogen) with DNAse I (Ambion) treatment for 30 min. The one-tenth of the produced cDNA was amplified by PCR using Taq DNA polymerase (Invitrogen) and two reporter sequence-specific primers. The PCR products were fluorescently labeled by primer extension with 6-arboxyfluorescein (6-FAM) 5'-labeled reporter sequence-specific primer (2 min at 95 C, 20 s at 68 C and 10 min at 72 C) and these products were digested with 5U of HpaI (New England Biolabs) for 2h at 37 C. The fragments were purified using Qiaquick PCR columns (Qiagen), analyzed on an ABI 3130xL genetic analyzer (Applied Biosystems) with peak positions identified by using a set of X-rhodamine (ROX)-labeled MapMarker1000 molecular weight standards (BioVentures). The raw capillary electrophoresis data was processed using Attagraph software (Attagene).
Turning to `Oc1cc(Cl)ccc1Oc1ccc(Cl)cc1Cl`, the call was inactive.
With `CCCN(CCOc1c(Cl)cc(Cl)cc1Cl)C(=O)n1ccnc1`, the outcome was inactive.
Same read-out and setting: the result for `O=C(O)C(F)(F)C(F)(F)C(F)(F)C(F)(F)C(F)(F)C(F)(F)C(F)(F)F` reads “inactive”.
For `COP(=S)(OC)Oc1ccc([N+](=O)[O-])cc1`, the compound was called inactive.
Regarding `Oc1ccc(Cl)cc1Cc1ccccc1`, the concentration at half-maximal activity (AC50) is 10 µM (active).
Turning to `CC1(C)C(C=C(Cl)Cl)C1C(=O)OC(C#N)c1ccc(F)c(Oc2ccccc2)c1` (stereo not given), the outcome was inactive.
With `CCOCN(C(=O)CCl)c1c(C)cccc1CC`, the compound was called inactive.
`CCCN(CCC)c1c([N+](=O)[O-])cc(C(F)(F)F)cc1[N+](=O)[O-]`: the compound was classed as inactive.
With `O=S1OCC2C(CO1)C1(Cl)C(Cl)=C(Cl)C2(Cl)C1(Cl)Cl` (stereo not given), the compound was called inactive.
Same read-out and setting: to `CC(C)(C)C(O)/C(=C\c1ccc(Cl)cc1Cl)n1cncn1` (stereo not given) belongs “inactive”.
